Bioassay records as filed in PubChem BioAssay.
JMJD2A Tudor inh – qHTS Assay for Inhibitors of JMJD2A-Tudor Domain; AlphaScreen JMJD2A-Tudor / H3K4me3 peptide binding; Potency, µM (doses to about 114 µM), actives largely listed as inhibitors; Lysine-specific demethylase 4A (Homo sapiens), O75164; 390,000 tested, 4.4% active; note: nearly all actives have a fitted effect of over 50% in size
PLK1 PBD block – qHTS for Inhibitors of PLK1-PDB (polo-like kinase 1 - polo-box domain): Primary Screen; Serine/threonine-protein kinase PLK1 (Homo sapiens), P53350; 360,000 tested, 2.8% active; Plk1 PBD binding of FITC phosphopeptide, fluorescence polarization; AID 720504, 2013; Potency, µM, most hits filed as inhibitors; note: series mostly up to about 57 µM; nearly all actives have a fitted effect of over 65% in size
Target sequence (P53350 whole entry, looked up, the tested form may be a part): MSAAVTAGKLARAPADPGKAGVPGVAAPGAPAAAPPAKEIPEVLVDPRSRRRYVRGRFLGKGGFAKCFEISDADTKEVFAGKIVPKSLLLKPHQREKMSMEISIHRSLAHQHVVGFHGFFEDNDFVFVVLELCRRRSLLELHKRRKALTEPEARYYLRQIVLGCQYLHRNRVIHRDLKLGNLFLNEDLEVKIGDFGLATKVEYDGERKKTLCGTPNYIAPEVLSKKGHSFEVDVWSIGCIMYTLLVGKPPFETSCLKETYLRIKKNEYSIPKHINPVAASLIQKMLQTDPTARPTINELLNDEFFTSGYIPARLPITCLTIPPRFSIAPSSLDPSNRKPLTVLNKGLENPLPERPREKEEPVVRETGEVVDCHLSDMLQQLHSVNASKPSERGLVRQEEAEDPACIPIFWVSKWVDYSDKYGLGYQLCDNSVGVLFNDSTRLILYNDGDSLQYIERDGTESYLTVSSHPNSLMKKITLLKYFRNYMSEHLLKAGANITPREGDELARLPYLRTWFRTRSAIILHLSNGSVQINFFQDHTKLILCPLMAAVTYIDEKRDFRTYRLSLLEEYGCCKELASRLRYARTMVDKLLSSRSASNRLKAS
Sfp inh – qHTS Assay for Inhibitors of Bacillus subtilis Sfp phosphopantetheinyl transferase (PPTase); Biochemical Sfp PPTase activity, qHTS; Potency, µM, actives largely listed as inhibitors; 310,000 tested, 3.5% active;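 note: the enzyme is Sfp with the accession as filed and its product quenches rhodamine fluorescence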
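Step 1, compound plus 15 nM Sfp-PPTase, 15 min, room temperature. Step 2, add rhodamine-CoA (5 uM) and BHQ-2-YbbR (12.5 uM). Step 3, read 525/598 nm fluorescence at 0 and 30 min.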
HP1b binding inh – HTS for Inhibitors of HP1-beta Chromodomain Interactions with Methylated Histone Tails; 390,000 tested, 0.56% active; Potency, µM (highest dose often 114 µM), usual class: inhibitors; AlphaScreen HP1-beta / biotin-H3K9me3 peptide binding; note: nearly all actives have a fitted effect of over 70% in size
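HP1-beta protein (50 nM final) preincubated 30 min at room temperature with biotinylated H3(1-18)K9me3 peptide (50 nM) in PBS pH 7.4, 0.01% Tween-20, then compound added for 30 min. AlphaScreen streptavidin donor/nickel chelate acceptor beads (10 ug/mL final), 30 min dark, luminescence read.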
G9a block – qHTS Assay for Inhibitors of Histone Lysine Methyltransferase G9a; AID 504332, 2011; 350,000 tested, 8.8% active; Potency, µM (series often up to 102 µM), usual class: inhibitors; G9a H3K9 monomethylation, AlphaScreen, 2 h; note: nearly all actives have a fitted effect of over 75% in size
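Chemiluminescent proximity detection of H3K9 monomethylation, read after 10 min bead incubation in the dark. Reaction: 20 nM G9a, 500 nM biotin-H3K9 peptide, 20 uM SAM cofactor, 2 h, room temperature, following 15 min enzyme-compound preincubation.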
BAZ2B block – qHTS Assay for Inhibitors of BAZ2B | Bromodomain adjacent to zinc finger domain protein 2B (Homo sapiens), Q9UIF8 | AlphaScreen BAZ2B-H3K14Ac peptide displacement | Potency, µM (titrated, usually from 114 µM), actives largely listed as inhibitors | 360,000 tested, 4.4% active | AID 504333, 2011; note: nearly all actives have a fitted effect of over 60% in size
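AlphaScreen displacement: compounds (up to 110uM) incubated 30 min at room temperature with a preformed 50 nM BAZ2B/50 nM biotinylated H3K14Ac peptide complex in PBS pH 7.4 with Tween-20. Donor and acceptor beads at 10 ug/mL final added, 20 min light-protected before reading.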
Large screens that a line does not name were inactive; ! = not confirmed by another sample. This is a sample that favours compounds with a hit; in the whole collection about 12% have one here. Calls come from the whole dose curve; as a rule, active = well fitted curve in the direction sought with a large enough effect; inconclusive = small, poorly fitted or top-dose-only effect, or another doubt; inactive = no such curve, though single readings can be large; an effect the other way counts as inactive or inconclusive.

CN1CCN(c2ccc(NC(=S)NC(=O)c3cccc4ccccc34)cc2)CC1	JMJD2A Tudor inh inconclusive, HP1b binding inh inconclusive, G9a block 22µM, BAZ2B block 35µM
CN(C)CCNc1oc(-c2ccc(COc3ccc(Cl)cc3)o2)nc1C#N	JMJD2A Tudor inh 40µM, G9a block inconclusive, BAZ2B block inconclusive (no result: PLK1 PBD block, Sfp inh)
Cc1ccccc1NC(=O)CSc1ccc(-c2ccco2)nn1	Sfp inh 22.4µM
O=C(O)Cn1cnc2scc(-c3cccs3)c2c1=O	Sfp inh 56µM, G9a block inconclusive, BAZ2B block inconclusive
CCCCC(=O)Nc1cc(C)c(O)c(-c2nc3ncccc3o2)c1	none (no result: PLK1 PBD block, Sfp inh)
Cc1ccccc1CCNC(=O)CCn1nc(C)c2c(C)n(-c3ccccc3)nc2c1=O	none
Cc1cc(Nc2cc(Cl)ccc2C)n2nc(-c3ccccc3)nc2n1	none (no result: PLK1 PBD block, Sfp inh)
O=C1CCCC(O)=C1N=Nc1c(Cl)cc(C(F)(F)F)cc1Cl	JMJD2A Tudor inh inconclusive, Sfp inh inconclusive, BAZ2B block 71µM (no result: G9a block)
CSc1nc(N)c2cn[nH]c2n1	none (no result: Sfp inh, G9a block, BAZ2B block)
Cc1cc(-c2nnc(SCC(=O)Nc3ccccc3F)n2N)n[nH]1	none
CN(CCc1ccccc1)C(=O)c1cccc(NC(=O)Cc2cccc(NC(=O)C3CCCN(C(=O)c4ccccc4)C3)c2)c1 (centres undefined)	none (no result: Sfp inh, G9a block, BAZ2B block)
O=c1[nH]sc2ccccc12	JMJD2A Tudor inh 32µM, PLK1 PBD block 5.3µM, Sfp inh 5µM, G9a block 1.8µM, BAZ2B block 50µM
O=C(CSc1nnc2ccc(-c3ccc(Br)cc3)nn12)NCC1CCCO1 (centres undefined)	none (no result: Sfp inh)
CCOc1ccc2nc(SCC(=O)Nc3ccc4[nH]c(=O)[nH]c4c3)[nH]c2c1	G9a block 40µM, BAZ2B block inconclusive (no result: Sfp inh)
O=C(C1CCCN(S(=O)(=O)c2ccccc2)C1)N1CCCCC1 (centres undefined)	none (no result: G9a block)
O=C(CCCN1C(=O)/C(=C/c2ccco2)SC1=S)Nc1ccccc1C(=O)O	JMJD2A Tudor inh 89µM, PLK1 PBD block inconclusive, Sfp inh 50µM, BAZ2B block 40µM (no result: G9a block)
FC(F)(F)c1ccccc1-c1nccc(NCc2ccccc2)n1	none (no result: JMJD2A Tudor inh, PLK1 PBD block, HP1b binding inh, G9a block, BAZ2B block)
O=C(NCCCn1ccnc1)C(=O)NCC1OCCN1S(=O)(=O)c1ccccc1 (centres undefined)	JMJD2A Tudor inh inconclusive, BAZ2B block 22µM
C/C(=N\Nc1ccc(Cl)c(C(=O)O)c1)c1cccc2ccccc12	JMJD2A Tudor inh 56µM, PLK1 PBD block 27µM, HP1b binding inh 79µM, G9a block 10µM, BAZ2B block inconclusive
C[N+]1(C)CCC(=C2c3ccccc3CC(=O)c3sccc32)CC1	PLK1 PBD block 38µM, G9a block 6.3µM, BAZ2B block 7.1µM
O=C(O)c1n[nH]c2c1CCCC2	JMJD2A Tudor inh 25.1µM, BAZ2B block 56.2µM
COC(CN(C)C(=O)C1CCC(CNS(=O)(=O)c2ccccc2)CC1)OC (centres undefined)	none
O=C(Nc1ccc(F)cc1)C(=O)c1c(O)[nH]c2ccc([N+](=O)[O-])cc12	JMJD2A Tudor inh inconclusive, PLK1 PBD block inconclusive, Sfp inh inconclusive, G9a block 31.6µM, BAZ2B block inconclusive
C/C(=N\Nc1nc(-c2ccc(C)cc2C)cs1)c1cc2ccccc2oc1=O	PLK1 PBD block inconclusive, Sfp inh 40µM, G9a block inconclusive
Nc1nc2c(nc(Br)n2C2OC3COP(=O)(O)O[C@@H]3C2O)c(=O)[nH]1 (some centres undefined)	none (no result: JMJD2A Tudor inh, PLK1 PBD block, Sfp inh, HP1b binding inh, BAZ2B block)
O=C(CCn1cnc2ccccc21)N/N=C/c1ccc(O)cc1	none
COc1cccc(C(=O)NC2CCCN(C3Cc4ccccc4C3)C2)c1OC (centres undefined)	none
CCCCOC(=O)n1c(=O)oc2cc(S(=O)(=O)N3CCCCC3)ccc21	none
CCCCn1c(N)c(N(CC(C)C)C(=O)C2CC(=O)N(c3ccc(C)cc3)C2)c(=O)[nH]c1=O (centres undefined)	G9a block inconclusive (no result: Sfp inh)
C=CCn1c(CNC(=O)c2cccs2)nnc1SCC(=O)c1ccc(Br)cc1	none
COc1ccc(OC)c(-c2noc(N3CCN(c4ccc(Cl)cc4)CC3)n2)c1	JMJD2A Tudor inh inconclusive (no result: PLK1 PBD block, Sfp inh)
CC1CCN(C(=O)CSc2ccc(-c3cccnc3)nn2)CC1	none
O=C(NCc1cccc(C(F)(F)F)c1)N1CCN(S(=O)(=O)c2ccccc2F)CC1	none
O=C(c1cc(-c2ccc(Cl)cc2)on1)N1CCCCCC1	JMJD2A Tudor inh 25.1µM, PLK1 PBD block 26.7µM
CCOC(=O)CN1C(=O)c2cccnc2Oc2ccccc21	none (no result: PLK1 PBD block, Sfp inh)
CNc1nn(-c2cccc(Cl)c2)nc1N	G9a block inconclusive, BAZ2B block inconclusive
COc1ccc(C(N)=S)c(OC)c1	PLK1 PBD block inconclusive, Sfp inh 44.7µM, G9a block 8.91µM
Cc1ccc(S(=O)(=O)c2nc(-c3ccccc3F)oc2NCc2ccccc2)cc1	G9a block inconclusive, BAZ2B block inconclusive (no result: PLK1 PBD block, Sfp inh)
COc1ccc2nc(NNC(=O)C3COc4ccccc4O3)sc2c1 (centres undefined)	Sfp inh 79µM, G9a block inconclusive
CCN(CC)CCCN=C1N[C@@H](c2ccccc2)C(C(=O)OC)=C(C)N1CC	JMJD2A Tudor inh 32µM, G9a block 40µM!, BAZ2B block 79µM
O=C(Nc1ccc2nc3n(c(=O)c2c1)CCCCC3)C(=O)N1CCN(c2ccccc2F)CC1	JMJD2A Tudor inh 35µM, PLK1 PBD block 30µM
COC(=O)CN1C(=O)[C@@H]2[C@H](C1=O)[C@@H]1CC(C(=O)OC)=C[C@@H](C(=O)OC)C3C1=C(C(=O)[C@@]3(C)NC(=O)c1ccccc1)[C@@H]2C (some centres undefined)	none (no result: PLK1 PBD block, G9a block, BAZ2B block)
CC(C)Cn1cc(-c2cccc3nccn23)cn1	none (no result: JMJD2A Tudor inh, Sfp inh, HP1b binding inh, G9a block, BAZ2B block)
NNC(=O)CNS(=O)(=O)c1ccc([N+](=O)[O-])cc1	G9a block inconclusive, BAZ2B block inconclusive
Cc1cc(C(=O)C[N+]2(C)CCOCC2)c(C)n1-c1ccc(Br)cc1	JMJD2A Tudor inh inconclusive
Cc1ccccc1NC(=O)Cn1nnc2sc3c(c2c1=O)CC(C)(C)OC3	none
Cc1cc(/C=N/n2cnnc2)c(C)n1-c1ccc(OCc2ccccc2F)cc1	JMJD2A Tudor inh 56µM, HP1b binding inh inconclusive, G9a block inconclusive, BAZ2B block inconclusive
CCCCN(CC)Cc1ccc(CNS(=O)(=O)c2cc3c(cc2Cl)NC(=O)CO3)o1	none (no result: PLK1 PBD block, Sfp inh)
C/C(=N\Nc1cccc(C(=O)O)c1)c1ccc(Cl)s1	JMJD2A Tudor inh inconclusive, PLK1 PBD block inconclusive, G9a block 22µM, BAZ2B block inconclusive
CCOc1ccc(Nc2nc(-c3cccc(Cl)c3)c3c(n2)-c2ccccc2OC3)cc1	JMJD2A Tudor inh inconclusive, G9a block 12.6µM (no result: PLK1 PBD block, Sfp inh)
